Reference: the supplement of paper PMC4466140

B1: unnamed (peptide)
chain: DTFLPPPPPPPSNFE

What follows are binders tested against AgAbp1 (assay: SPOT peptide array binding signal intensity (averaged, normalized) (arbitrary units (background-subtracted, floor 0; scale differs between SH3 domains)); higher = stronger binding of the SH3 domain to the peptide).
In short: (§1)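 Spot intensities were captured after detection with anti-GST antibody, an HRP-linked anti-mouse secondary and luminol, and quantified with Genespotter. The probes were GST-fused SH3 domains from four yeast species, produced in E. coli BL21(DE3), purified on glutathione Sepharose and incubated at 10 μg/ml overnight at 4°C on cellulose-bound synthetic 15-mer peptides with cysteines replaced by serines. Binding signal is the normalized, background-subtracted spot intensity averaged over replicates, and its arbitrary units differ between domains.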

Question: How did the “SPOT peptide array binding signal intensity” value turn out when B1 was run?
Answer: 2

These binders were tested against AgBbc1 in the same assay as above.
In short: as §1

Question: For B1, which “SPOT peptide array binding signal intensity” value is on record?
Answer: ≤ 0

Each binder was assayed against AgBem1-D1 in the same assay as above.
In short: as §1

Question: B1 was tested. Which “SPOT peptide array binding signal intensity” value did it give?
Answer: ≤ 0

These binders were tested against AgBzz1-D1 in the same assay as above.
In short: as §1

Question: For B1, which “SPOT peptide array binding signal intensity” value is on record?
Answer: ≤ 0

What follows are binders tested against AgBzz1-D2 in the same assay as above.
In short: as §1

Question: With B1 as the binder, how does the “SPOT peptide array binding signal intensity” value read?
Answer: ≤ 0

What follows are binders tested against AgCyk3 in the same assay as above.
In short: as §1

Question: With B1 as the binder, how does the “SPOT peptide array binding signal intensity” value read?
Answer: 1

What follows are binders tested against AgFus1 in the same assay as above.
In short: as §1

Question: How did the “SPOT peptide array binding signal intensity” value turn out when B1 was run?
Answer: ≤ 0

These binders were tested against AgHof1 in the same assay as above.
In short: as §1

Question: With B1 as the binder, how does the “SPOT peptide array binding signal intensity” value read?
Answer: 23.5

What follows are binders tested against AgHse1 in the same assay as above.
In short: as §1

Question: For B1, which “SPOT peptide array binding signal intensity” value is on record?
Answer: 4.5

The binders below were run against AgLsb1 in the same assay as above.
In short: as §1

Question: With B1 as the binder, how does the “SPOT peptide array binding signal intensity” value read?
Answer: ≤ 0

The binders below were run against AgLsb4 in the same assay as above.
In short: as §1

Question: Which “SPOT peptide array binding signal intensity” value does the source give for B1 here?
Answer: ≤ 0

These binders were tested against AgMyo5 in the same assay as above.
In short: as §1

Question: For B1, which “SPOT peptide array binding signal intensity” value is on record?
Answer: 1100

The binders below were run against AgNbp2 in the same assay as above.
In short: as §1

Question: How did the “SPOT peptide array binding signal intensity” value turn out when B1 was run?
Answer: ≤ 0

Each binder was assayed against AgRvs167 in the same assay as above.
In short: as §1

Question: Which “SPOT peptide array binding signal intensity” value does the source give for B1 here?
Answer: 1.33

Each binder was assayed against AgSho1 in the same assay as above.
In short: as §1

Question: With B1 as the binder, how does the “SPOT peptide array binding signal intensity” value read?
Answer: ≤ 0

The binders below were run against AgSla1-D1-D2 in the same assay as above.
In short: as §1

Question: B1 was tested. Which “SPOT peptide array binding signal intensity” value did it give?
Answer: ≤ 0

These binders were tested against AgSla1-D3 in the same assay as above.
In short: as §1

Question: For B1, which “SPOT peptide array binding signal intensity” value is on record?
Answer: 0.5

The binders below were run against CaAbp1-D1 in the same assay as above.
In short: as §1

Question: Which “SPOT peptide array binding signal intensity” value does the source give for B1 here?
Answer: ≤ 0

The binders below were run against CaAbp1-D2 in the same assay as above.
In short: as §1

Question: B1 was tested. Which “SPOT peptide array binding signal intensity” value did it give?
Answer: ≤ 0

The binders below were run against CaBbc1 in the same assay as above.
In short: as §1

Question: Which “SPOT peptide array binding signal intensity” value does the source give for B1 here?
Answer: ≤ 0

These binders were tested against CaBem1-D1 in the same assay as above.
In short: as §1

Question: For B1, which “SPOT peptide array binding signal intensity” value is on record?
Answer: ≤ 0

The binders below were run against CaBzz1-D1 in the same assay as above.
In short: as §1

Question: B1 was tested. Which “SPOT peptide array binding signal intensity” value did it give?
Answer: 108

These binders were tested against CaBzz1-D2 in the same assay as above.
In short: as §1

Question: With B1 as the binder, how does the “SPOT peptide array binding signal intensity” value read?
Answer: 11.8

These binders were tested against CaCyk3 in the same assay as above.
In short: as §1

Question: B1 was tested. Which “SPOT peptide array binding signal intensity” value did it give?
Answer: ≤ 0

These binders were tested against CaFus1 in the same assay as above.
In short: as §1

Question: With B1 as the binder, how does the “SPOT peptide array binding signal intensity” value read?
Answer: ≤ 0

These binders were tested against CaHof1 in the same assay as above.
In short: as §1

Question: Which “SPOT peptide array binding signal intensity” value does the source give for B1 here?
Answer: ≤ 0

The binders below were run against CaHse1 in the same assay as above.
In short: as §1

Question: For B1, which “SPOT peptide array binding signal intensity” value is on record?
Answer: 3.25

Each binder was assayed against CaLsb1 in the same assay as above.
In short: as §1

Question: How did the “SPOT peptide array binding signal intensity” value turn out when B1 was run?
Answer: ≤ 0

What follows are binders tested against CaLsb4 in the same assay as above.
In short: as §1

Question: For B1, which “SPOT peptide array binding signal intensity” value is on record?
Answer: ≤ 0

Each binder was assayed against CaMyo5 in the same assay as above.
In short: as §1

Question: With B1 as the binder, how does the “SPOT peptide array binding signal intensity” value read?
Answer: 11.5

What follows are binders tested against CaNbp2 in the same assay as above.
In short: as §1

Question: B1 was tested. Which “SPOT peptide array binding signal intensity” value did it give?
Answer: ≤ 0

What follows are binders tested against CaRvs167 in the same assay as above.
In short: as §1

Question: B1 was tested. Which “SPOT peptide array binding signal intensity” value did it give?
Answer: 0.5

The binders below were run against CaRvs167-3 in the same assay as above.
In short: as §1

Question: With B1 as the binder, how does the “SPOT peptide array binding signal intensity” value read?
Answer: ≤ 0

These binders were tested against CaSho1 in the same assay as above.
In short: as §1

Question: For B1, which “SPOT peptide array binding signal intensity” value is on record?
Answer: 12

These binders were tested against CaSla1-D1-D2 in the same assay as above.
In short: as §1

Question: How did the “SPOT peptide array binding signal intensity” value turn out when B1 was run?
Answer: ≤ 0

What follows are binders tested against CaSla1-D3 in the same assay as above.
In short: as §1

Question: Which “SPOT peptide array binding signal intensity” value does the source give for B1 here?
Answer: ≤ 0

These binders were tested against ScAbp1 in the same assay as above.
In short: as §1

Question: Which “SPOT peptide array binding signal intensity” value does the source give for B1 here?
Answer: ≤ 0

The binders below were run against ScBbc1 in the same assay as above.
In short: as §1

Question: B1 was tested. Which “SPOT peptide array binding signal intensity” value did it give?
Answer: ≤ 0

What follows are binders tested against ScBem1-D1 in the same assay as above.
In short: as §1

Question: How did the “SPOT peptide array binding signal intensity” value turn out when B1 was run?
Answer: ≤ 0

These binders were tested against ScBzz1-D1 in the same assay as above.
In short: as §1

Question: B1 was tested. Which “SPOT peptide array binding signal intensity” value did it give?
Answer: 2.5

The binders below were run against ScBzz1-D2 in the same assay as above.
In short: as §1

Question: With B1 as the binder, how does the “SPOT peptide array binding signal intensity” value read?
Answer: ≤ 0

These binders were tested against ScCyk3 in the same assay as above.
In short: as §1

Question: How did the “SPOT peptide array binding signal intensity” value turn out when B1 was run?
Answer: ≤ 0

Each binder was assayed against ScFus1 in the same assay as above.
In short: as §1

Question: With B1 as the binder, how does the “SPOT peptide array binding signal intensity” value read?
Answer: ≤ 0

The binders below were run against ScHof1 in the same assay as above.
In short: as §1

Question: Which “SPOT peptide array binding signal intensity” value does the source give for B1 here?
Answer: 25.5

What follows are binders tested against ScHse1 in the same assay as above.
In short: as §1

Question: How did the “SPOT peptide array binding signal intensity” value turn out when B1 was run?
Answer: ≤ 0

The binders below were run against ScLsb1 in the same assay as above.
In short: as §1

Question: For B1, which “SPOT peptide array binding signal intensity” value is on record?
Answer: ≤ 0

Each binder was assayed against ScLsb2 in the same assay as above.
In short: as §1

Question: How did the “SPOT peptide array binding signal intensity” value turn out when B1 was run?
Answer: ≤ 0

The binders below were run against ScLsb3 in the same assay as above.
In short: as §1

Question: B1 was tested. Which “SPOT peptide array binding signal intensity” value did it give?
Answer: ≤ 0

These binders were tested against ScLsb4 in the same assay as above.
In short: as §1

Question: With B1 as the binder, how does the “SPOT peptide array binding signal intensity” value read?
Answer: ≤ 0

The binders below were run against ScMyo3 in the same assay as above.
In short: as §1

Question: For B1, which “SPOT peptide array binding signal intensity” value is on record?
Answer: 2140

Each binder was assayed against ScMyo5 in the same assay as above.
In short: as §1

Question: How did the “SPOT peptide array binding signal intensity” value turn out when B1 was run?
Answer: 1690

Each binder was assayed against ScNbp2 in the same assay as above.
In short: as §1

Question: B1 was tested. Which “SPOT peptide array binding signal intensity” value did it give?
Answer: ≤ 0

These binders were tested against ScPex13 in the same assay as above.
In short: as §1

Question: How did the “SPOT peptide array binding signal intensity” value turn out when B1 was run?
Answer: 140

What follows are binders tested against ScRvs167 in the same assay as above.
In short: as §1

Question: How did the “SPOT peptide array binding signal intensity” value turn out when B1 was run?
Answer: 1

The binders below were run against ScSho1 in the same assay as above.
In short: as §1

Question: How did the “SPOT peptide array binding signal intensity” value turn out when B1 was run?
Answer: ≤ 0

The binders below were run against ScSla1-D1-D2 in the same assay as above.
In short: as §1

Question: Which “SPOT peptide array binding signal intensity” value does the source give for B1 here?
Answer: ≤ 0

Each binder was assayed against ScSla1-D3 in the same assay as above.
In short: as §1

Question: How did the “SPOT peptide array binding signal intensity” value turn out when B1 was run?
Answer: ≤ 0

What follows are binders tested against SpAbp1-D1 in the same assay as above.
In short: as §1

Question: For B1, which “SPOT peptide array binding signal intensity” value is on record?
Answer: ≤ 0

What follows are binders tested against SpBbc1 in the same assay as above.
In short: as §1

Question: How did the “SPOT peptide array binding signal intensity” value turn out when B1 was run?
Answer: ≤ 0

Each binder was assayed against SpBzz1-D1 in the same assay as above.
In short: as §1

Question: With B1 as the binder, how does the “SPOT peptide array binding signal intensity” value read?
Answer: 1360

These binders were tested against SpBzz1-D2 in the same assay as above.
In short: as §1

Question: B1 was tested. Which “SPOT peptide array binding signal intensity” value did it give?
Answer: 6.5

Each binder was assayed against SpCyk3 in the same assay as above.
In short: as §1

Question: For B1, which “SPOT peptide array binding signal intensity” value is on record?
Answer: ≤ 0

The binders below were run against SpHof1 in the same assay as above.
In short: as §1

Question: How did the “SPOT peptide array binding signal intensity” value turn out when B1 was run?
Answer: ≤ 0

These binders were tested against SpHof1-2 in the same assay as above.
In short: as §1

Question: For B1, which “SPOT peptide array binding signal intensity” value is on record?
Answer: 6.75

Each binder was assayed against SpHof1-3 in the same assay as above.
In short: as §1

Question: B1 was tested. Which “SPOT peptide array binding signal intensity” value did it give?
Answer: ≤ 0

What follows are binders tested against SpHse1 in the same assay as above.
In short: as §1

Question: How did the “SPOT peptide array binding signal intensity” value turn out when B1 was run?
Answer: 12.5

Each binder was assayed against SpLsb1 in the same assay as above.
In short: as §1

Question: B1 was tested. Which “SPOT peptide array binding signal intensity” value did it give?
Answer: ≤ 0

The binders below were run against SpLsb4 in the same assay as above.
In short: as §1

Question: B1 was tested. Which “SPOT peptide array binding signal intensity” value did it give?
Answer: ≤ 0

Each binder was assayed against SpMyo1 in the same assay as above.
In short: as §1

Question: How did the “SPOT peptide array binding signal intensity” value turn out when B1 was run?
Answer: 1100

The binders below were run against SpNbp2 in the same assay as above.
In short: as §1

Question: How did the “SPOT peptide array binding signal intensity” value turn out when B1 was run?
Answer: ≤ 0

The binders below were run against SpPex13 in the same assay as above.
In short: as §1

Question: B1 was tested. Which “SPOT peptide array binding signal intensity” value did it give?
Answer: ≤ 0

Each binder was assayed against SpRvs167 in the same assay as above.
In short: as §1

Question: With B1 as the binder, how does the “SPOT peptide array binding signal intensity” value read?
Answer: 2

These binders were tested against SpSla1-D1-D2 in the same assay as above.
In short: as §1

Question: For B1, which “SPOT peptide array binding signal intensity” value is on record?
Answer: ≤ 0

What follows are binders tested against SpSla1-D3 in the same assay as above.
In short: as §1

Question: B1 was tested. Which “SPOT peptide array binding signal intensity” value did it give?
Answer: ≤ 0
